Our source for the composite z-score and z-score values is PubChem BioAssay.

Active and inactive are the calls of the source.

The nature of assay [1]: small molecules captured by biotinylated probe aFSTL3 – biochemical, small-molecule microarray, fluorescence 635/667, stem cell growth factor project, primary screen (AID 1064).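 Further: measures binding of the biotinylated anti-FSTL3 antibody to printed compounds.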 As to conditions: higher = more signal.
Assay [2] in a line: binders from COS7 lysate, DM2A8 probe, primary screen, torsin A project, cell lysate, small-molecule microarray, fluorescence 635/667 (AID 1065). As to conditions: higher = more signal, COS7 lysate expressing mutant human TOR1A.
Assay [3] in a line: small molecules captured by biotinylated probe aFGF2 – biochemical, small-molecule microarray, fluorescence 635/667, stem cell growth factor project, primary screen (AID 1067).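 Further: measures binding of biotinylated aFGF2 protein to printed compounds on slides; z-score merges feature fluorescence and signal-to-noise across triplicate slides.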 As to conditions: higher = more signal.
Assay [4] can be described thus: small molecules captured by biotinylated probe aFGF10 – biochemical, small-molecule microarray, fluorescence 635/667, stem cell growth factor project, primary screen (AID 1071).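 Further: score merges 667 nm spot intensity and signal to noise from triplicate slides.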 As to conditions: higher = more signal.
The target in assay [5] is Neurogenic locus notch homolog protein 2 (Homo sapiens) (UniProt Q04721). Description: small molecules binding Notch2 protein – biochemical, small-molecule microarray, 635 nm fluorescence, stem cell growth factors, primary screen (AID 1073). As to conditions: higher = more signal.
Assay [6] deals with Pro-neuregulin-1, membrane-bound isoform (Homo sapiens) (UniProt Q02297). In words: small molecules binding neuregulin-1 protein – biochemical, small-molecule microarray, fluorescence 635/667, psychiatric disease protein project, primary screen (AID 1075).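 Further: score combines 667 nm spot fluorescence with signal to noise.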 As to conditions: NRG1 binding, 635 nm fluorescence, higher = more signal.
For assay [7], the system named is Neuregulin-1 EGF-like domain. In words: small molecules binding NRG1 EGF domain – biochemical, small-molecule microarray, 635 nm fluorescence, primary screen (AID 1081).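 Further: binding of the protein to compounds printed on small-molecule microarray slides.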 As to conditions: higher = more signal.
Assay [8] in a line: FRG1 expression reporter modulators in myotubes – cell-based, C2C12 myotubes, firefly/Renilla luciferase, luminescence, FRG1 inhibition for FSHD, primary screen (AID 1084). As to conditions: FRG1 promoter luciferase, higher = more signal, called active from +8 up or from −8 down.
Assay [9] in a line: small molecules captured by biotinylated probe aFST – biochemical, small-molecule microarray, fluorescence 635/667, stem cell growth factor project, primary screen (AID 1086).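 Further: score merges 667 nm fluorescence with signal-to-noise of each printed compound spot.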 As to conditions: higher = more signal.
A short description of assay [10]: binders of probe aHhip on microarray, primary screen, stem cell growth factor project, biochemical, small-molecule microarray, fluorescence 635/667 (AID 1087).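 Further: score merges spot fluorescence at 667nm with spot signal to noise ratio.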 As to conditions: higher = more signal.
In assay [11] the test system is PRMT1 (protein arginine N-methyltransferase 1). Description: small molecules binding arginine methyltransferase PRMT1 – biochemical, small-molecule microarray, 635 nm fluorescence, primary screen (AID 1088).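 Further: binding of Prmt1 protein to compounds spotted on small-molecule microarray slides.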 As to conditions: higher = more signal.
A short description of assay [12]: growth effects on S. cerevisiae YJM789 – YJM789 clinical isolate, OD600, 24 h, basal, primary screen (AID 1089).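 Further: growth of clinical yeast isolate S. cerevisiae YJM 789 seeded 1000 cells per well; test concentration not given here.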 As to conditions: higher = more signal, called active from +8 up or from −8 down.
Assay [13] can be described thus: S. pombe growth modifiers, basal conditions – strain 972, OD600, 24 h, no modulator, primary screen (AID 1090).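 Further: basal condition with compound alone and no growth modifier present; test concentration not given here.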 As to conditions: S. pombe 972 growth, higher = more signal, called active from +8 up or from −8 down.
Assay [14] in a line: budding yeast growth modifiers under rapamycin – strain BY4716, OD600, 96 h, primary screen (AID 1091). Further: test concentration not given here. As to conditions: S. cerevisiae BY4716 + rapamycin, higher = more signal, called active from +8 up or from −8 down.
Assay [15] deals with Torsin-1A-interacting protein 2 (Homo sapiens) (UniProt Q8NFQ8). In words: small molecules binding lysate-expressed LULL1 – cell lysate, human LULL1 lysate, 635/667 nm fluorescence, primary screen (AID 1092).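 Further: probe is lysate of COS7 cells overexpressing human LULL1; score merges per-feature 667 nm fluorescence with signal-to-noise.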 As to conditions: small-molecule microarray, hLULL1 lysate binding, 635 nm fluorescence; higher = more signal.
The nature of assay [16]: optical density change of DRC41 E. coli – strain DRC41, OD650, 24 h, E. coli filamentation project, primary screen (AID 1093).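 Further: MC1000 strain lacking acrAB efflux and sulA so SOS filamentation is blocked; test concentration not given here.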 As to conditions: E. coli DRC41 growth, higher = more signal, called active from +8 up or from −8 down.
Assay [17] can be described thus: probe aLefty2 binding to arrayed compounds – biochemical, biotinylated probe, 635/667 nm fluorescence, primary screen (AID 1094).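 Further: score merges spot fluorescence near 667 nm with spot signal-to-noise ratio.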 As to conditions: small-molecule microarray, higher = more signal.
The test system of assay [18] is Noggin (protein binding on small-molecule microarray). In words: small molecules binding Noggin protein – biochemical, 635/667 nm fluorescence, primary screen (AID 1095).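 Further: score merges 667 nm feature fluorescence with signal to noise over triplicate slides.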 As to conditions: 635 nm fluorescence, higher = more signal.
Assay [19] concerns the target Neurogenic locus notch homolog protein 3 (Homo sapiens) (UniProt Q9UM47). Description: small molecules binding NOTCH3 protein – biochemical, 635/667 nm fluorescence, primary screen (AID 1096). As to conditions: small-molecule microarray, 635 nm fluorescence, higher = more signal.
A short description of assay [20]: probe aEGFR binding to arrayed compounds – biochemical, biotinylated probe, 635/667 nm fluorescence, primary screen (AID 1097).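 Further: probe is a biotinylated anti-EGFR antibody binding compounds printed on slides; score combines fluorescence near 667 nm and signal to noise of each spot.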 As to conditions: small-molecule microarray, higher = more signal.

Pro-neuregulin-1, membrane-bound isoform (Homo sapiens), sequence (Q02297 whole entry, looked up, the tested form may be a part, canonical isoform): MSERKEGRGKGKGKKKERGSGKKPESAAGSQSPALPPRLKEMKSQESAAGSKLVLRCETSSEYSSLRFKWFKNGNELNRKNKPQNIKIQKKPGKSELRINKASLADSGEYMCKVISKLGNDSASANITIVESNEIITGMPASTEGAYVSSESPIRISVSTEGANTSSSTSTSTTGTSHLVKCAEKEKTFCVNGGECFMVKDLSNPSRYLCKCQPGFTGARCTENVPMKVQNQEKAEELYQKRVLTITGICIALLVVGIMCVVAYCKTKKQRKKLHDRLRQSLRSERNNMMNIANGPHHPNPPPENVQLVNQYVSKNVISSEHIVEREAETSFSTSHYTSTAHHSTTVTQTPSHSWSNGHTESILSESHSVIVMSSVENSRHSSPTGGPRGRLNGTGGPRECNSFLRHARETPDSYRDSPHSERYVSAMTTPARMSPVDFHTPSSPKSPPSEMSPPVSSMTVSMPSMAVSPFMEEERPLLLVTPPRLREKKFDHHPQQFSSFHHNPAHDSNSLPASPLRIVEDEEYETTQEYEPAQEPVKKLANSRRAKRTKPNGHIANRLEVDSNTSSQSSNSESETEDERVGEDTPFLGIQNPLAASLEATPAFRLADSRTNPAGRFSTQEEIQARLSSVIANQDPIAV
Neurogenic locus notch homolog protein 3 (Homo sapiens), sequence (Q9UM47 whole entry, looked up): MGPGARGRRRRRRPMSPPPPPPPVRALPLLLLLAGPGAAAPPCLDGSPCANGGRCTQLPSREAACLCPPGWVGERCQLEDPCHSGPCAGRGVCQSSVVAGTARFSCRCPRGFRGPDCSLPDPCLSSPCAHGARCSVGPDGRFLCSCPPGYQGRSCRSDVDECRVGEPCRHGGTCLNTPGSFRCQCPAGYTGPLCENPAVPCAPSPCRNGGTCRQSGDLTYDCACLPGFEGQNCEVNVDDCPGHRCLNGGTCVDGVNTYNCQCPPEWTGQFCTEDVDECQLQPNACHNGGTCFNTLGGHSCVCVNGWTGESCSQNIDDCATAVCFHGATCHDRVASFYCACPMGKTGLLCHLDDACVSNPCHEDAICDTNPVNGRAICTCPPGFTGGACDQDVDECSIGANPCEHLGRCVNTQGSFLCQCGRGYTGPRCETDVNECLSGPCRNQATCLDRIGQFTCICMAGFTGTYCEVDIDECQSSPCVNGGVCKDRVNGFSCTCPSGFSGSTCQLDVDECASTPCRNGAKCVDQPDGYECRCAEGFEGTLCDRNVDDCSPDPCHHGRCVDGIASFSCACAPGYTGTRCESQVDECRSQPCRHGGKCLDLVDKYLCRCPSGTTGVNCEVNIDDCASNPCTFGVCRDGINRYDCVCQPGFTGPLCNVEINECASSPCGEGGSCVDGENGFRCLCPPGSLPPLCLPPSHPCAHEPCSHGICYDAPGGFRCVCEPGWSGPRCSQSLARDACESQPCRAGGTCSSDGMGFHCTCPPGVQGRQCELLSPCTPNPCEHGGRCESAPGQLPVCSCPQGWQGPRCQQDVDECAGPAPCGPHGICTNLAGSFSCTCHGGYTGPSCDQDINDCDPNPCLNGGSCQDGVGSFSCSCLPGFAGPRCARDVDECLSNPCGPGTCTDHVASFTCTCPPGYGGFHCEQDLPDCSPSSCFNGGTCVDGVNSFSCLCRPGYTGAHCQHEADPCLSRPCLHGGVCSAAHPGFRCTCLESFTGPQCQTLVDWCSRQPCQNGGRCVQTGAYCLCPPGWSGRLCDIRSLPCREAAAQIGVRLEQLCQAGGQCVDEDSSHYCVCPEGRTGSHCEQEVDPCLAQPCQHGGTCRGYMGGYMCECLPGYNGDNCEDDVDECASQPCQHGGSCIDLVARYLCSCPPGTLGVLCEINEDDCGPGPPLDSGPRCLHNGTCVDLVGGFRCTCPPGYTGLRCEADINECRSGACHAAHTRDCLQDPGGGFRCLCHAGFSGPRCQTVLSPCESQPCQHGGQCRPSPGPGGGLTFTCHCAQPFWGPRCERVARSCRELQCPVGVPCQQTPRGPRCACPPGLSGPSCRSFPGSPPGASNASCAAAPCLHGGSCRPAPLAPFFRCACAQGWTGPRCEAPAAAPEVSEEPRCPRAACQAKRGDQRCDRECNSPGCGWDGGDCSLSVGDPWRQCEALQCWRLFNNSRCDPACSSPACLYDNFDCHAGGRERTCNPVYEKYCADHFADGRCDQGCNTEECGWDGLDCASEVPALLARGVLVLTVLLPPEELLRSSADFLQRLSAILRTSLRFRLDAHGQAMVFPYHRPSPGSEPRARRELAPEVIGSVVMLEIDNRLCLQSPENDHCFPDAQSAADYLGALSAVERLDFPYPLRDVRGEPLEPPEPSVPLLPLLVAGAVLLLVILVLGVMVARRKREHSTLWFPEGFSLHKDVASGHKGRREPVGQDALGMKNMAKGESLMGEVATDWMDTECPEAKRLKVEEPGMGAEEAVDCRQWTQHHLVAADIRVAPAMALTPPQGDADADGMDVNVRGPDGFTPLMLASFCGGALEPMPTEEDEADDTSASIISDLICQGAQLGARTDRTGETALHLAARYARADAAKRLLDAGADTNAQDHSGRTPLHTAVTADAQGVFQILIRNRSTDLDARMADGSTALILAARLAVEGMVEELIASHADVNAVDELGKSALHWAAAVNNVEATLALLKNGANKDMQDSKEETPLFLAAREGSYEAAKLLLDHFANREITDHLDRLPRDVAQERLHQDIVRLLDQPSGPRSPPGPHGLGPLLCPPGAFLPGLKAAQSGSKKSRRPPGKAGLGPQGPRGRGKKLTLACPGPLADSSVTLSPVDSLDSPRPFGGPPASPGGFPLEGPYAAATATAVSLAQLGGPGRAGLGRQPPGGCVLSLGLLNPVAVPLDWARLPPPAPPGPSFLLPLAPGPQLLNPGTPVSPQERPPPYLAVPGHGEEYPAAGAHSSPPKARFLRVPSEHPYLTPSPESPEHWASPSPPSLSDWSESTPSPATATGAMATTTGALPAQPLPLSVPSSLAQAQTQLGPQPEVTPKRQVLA
Torsin-1A-interacting protein 2 (Homo sapiens), sequence (Q8NFQ8 whole entry, looked up): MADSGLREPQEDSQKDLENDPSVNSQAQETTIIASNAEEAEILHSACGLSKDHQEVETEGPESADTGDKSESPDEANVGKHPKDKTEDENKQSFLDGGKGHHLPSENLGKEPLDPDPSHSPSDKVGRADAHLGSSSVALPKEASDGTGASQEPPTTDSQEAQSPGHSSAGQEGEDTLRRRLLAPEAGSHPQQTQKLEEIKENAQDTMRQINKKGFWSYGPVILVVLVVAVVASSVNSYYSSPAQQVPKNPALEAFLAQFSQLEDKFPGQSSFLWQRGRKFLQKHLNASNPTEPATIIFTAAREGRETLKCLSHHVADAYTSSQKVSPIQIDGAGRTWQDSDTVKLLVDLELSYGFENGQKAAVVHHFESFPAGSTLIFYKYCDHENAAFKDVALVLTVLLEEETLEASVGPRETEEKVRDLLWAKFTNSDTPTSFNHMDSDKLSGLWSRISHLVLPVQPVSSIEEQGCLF

`[N-]=[N+]=NCc1ccccc1C[C@@]1(C(=O)O)N=C(c2ccc(OCCCO)cc2)O[C@@H]1c1ccccc1CN=[N+]=[N-]`: the composite z-score in assay [1] was 0.0419; in [2], 1.34; in assay [3], -0.01; in assay [4] it was 0.556; in assay [5], 1.17; in assay [6], 1.1. The composite z-score in assay [7] is 1.22; in assay [9], 0.663; in assay [10], -0.173; in assay [11], 1.28; in assay [15], 1.59; in assay [17], 0.0829. Moreover, the composite z-score was found to be 0.34 in assay [18], 0.679 in assay [19] and 0.0264 in assay [20]. The z-score in assay [8] was 2.88 (inactive); in assay [12] it was -1.5 (inactive); in [13], -3.13 (inactive); in assay [14], -1.55 (inactive); in [16] it was 0.345 (inactive).

On to `[N-]=[N+]=NCc1ccccc1C[C@]1(C(=O)O)COC(c2ccc(OCCCO)cc2)=N1`, for which the composite z-score was 0.895 in assay [1]; -0.167 in [2]; -0.0213 in assay [3]; -0.461 in assay [4]; -0.664 in [5]; 1.57 in assay [6]. In addition, the composite z-score was 0.0238 in assay [7]; 0.0273 in assay [9]; 0.2 in assay [10]; -0.486 in [11]; -0.0986 in assay [15]; -0.0252 in assay [17]. Further, the composite z-score in assay [18] was -0.389; in assay [19], -0.614; in [20] it was -0.0702. Also, the z-score in assay [8] was 0.277 (inactive); in [12], 0.493 (inactive); in [13], 0.612 (inactive); in assay [14], -0.0738 (inactive); in assay [16], 0.398 (inactive).

With `O=C1N(CCS(=O)(=O)c2ccccc2)c2ccccc2[C@@H]2OC(c3ccc(OCCCO)cc3)=N[C@]12CCS(=O)(=O)c1ccccc1`, the composite z-score came out at 0.359 in assay [1]; 0.145 in assay [2]; 0.0069 in assay [3]; 0.291 in assay [4]; 1.44 in assay [5]; 0.195 in assay [6]. The composite z-score in assay [7] turned out to be 1.28; in [9] it was 0.855; in assay [10], 0.0053; in assay [11], 1.54; in [15] it was 3.46; in assay [17], 0.471. The composite z-score was 0.833 in [18], 1.14 in [19] and -0.0333 in [20]. The z-score in [8] is -3.3 (inactive); in assay [12], 0.864 (inactive); in [13], 1.78 (inactive); in assay [14], 4.01 (inactive); in assay [16], 0.678 (inactive).

Regarding `CCOC(=O)C1=CCC(c2cc3ccccc3[nH]2)N(S(=O)(=O)c2ccccc2[N+](=O)[O-])C1` (stereo not given), the composite z-score in [1] is -0.191; in assay [2], 0.0999; in assay [3], -0.0481; in assay [4], 0.465; in assay [5] it was 1.37; in assay [6], 1.48. For the same molecule, the composite z-score in [7] was 0.957; in assay [9], 0.361; in [10], 0.0505; in [11], 0.659; in [15] it was 3.07; in [17] it was -0.125. Besides, the composite z-score in assay [18] stood at 0.674; in [19], 0.356; in [20], 0.0357. The z-score in assay [8] is -2.98 (inactive); in assay [12], -0.134 (inactive); in assay [13], 1.18 (inactive); in [14] it was 1.41 (inactive); in assay [16], -0.424 (inactive).

`C=C(COC)C(=O)CC[C@@H](OC(=O)c1cccnc1)c1cccc(OCCO)c1`: the composite z-score was 0.0424 in assay [1]; 0.759 in assay [2]; -0.0332 in assay [3]; 0.455 in assay [4]; -0.0967 in assay [5]; 0.851 in assay [6]. In addition, the composite z-score in [7] is 0.762; in assay [9], 0.532; in assay [10], -0.171; in [11], 1.37; in [15] it was 1.35; in [17], 0.0932. For the same molecule, the figures for the composite z-score in assay [18], in assay [19] and in assay [20] were 0.873, 0.693 and -0.0922, respectively. Besides, the z-score in assay [8] was 0.587 (inactive); in assay [12] it was -0.686 (inactive); in assay [13] it was -1.14 (inactive); in assay [14], -0.632 (inactive); in [16] it was 0.726 (inactive).
